Experimental data from PubChem BioAssay (NCATS).
Several values for one entry are separate records, joined by “and”; a condition that tells them apart may be missing. Identical values can stand only once. Inconclusive results are not listed. Activity calls are given as the source filed them. The call rests on the fitted dose curve; in most records, active means well fitted inhibition curve with a large enough effect; inconclusive means small, poorly fitted or top-dose-only effect; inactive means flat fitted curve, though single readings scatter.

Columns and labels:
NIH3T3 [1] = assay: Cytotoxic Profiling of Annotated Libraries Using Quantitative High-Throughput Screening (AID 1296008); details: Five cell lines viability, CellTiter-Glo ATP luminescence, 48-72 h; max response: hits give low values
Procedure, shortened: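 Cytotoxicity was measured as CellTiter-Glo ATP luminescence, read after 10 min at room temperature. Compound treatment of the cells lasted 48 or 72 hr at 37 degrees Celsius in a qHTS format.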

HACAT = assay: qHTS assay to identify novel small-molecules to repurpose for Merkel cell carcinoma treatment (AID 1296009); details: MCC and control cell lines, CellTiter-Glo viability, 72 h; at 44.8 µM (top of the series) unless noted; further: potency means the concentration at half of the fitted maximal effect
Procedure, shortened: (§1)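 72 hr, 37 degree celsius; NPC 8-pt / MIPE 11-pt dose response; compound pinned in DMSO; CellTiter-Glo, 10 min RT, luminescence; normalized to no-cell and DMSO controls.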

MCC-13 = assay: as above; details: MCC and control cell lines, CellTiter-Glo viability, 72 h; series mostly up to 46 µM
Procedure, shortened: as §1

MCC-26 = assay: as above; details: MCC and control cell lines, CellTiter-Glo viability, 72 h; series mostly up to 46 µM
Procedure, shortened: as §1

MKL-1 = assay: as above; details: MCC and control cell lines, CellTiter-Glo viability, 72 h; series mostly up to 46 µM
Procedure, shortened: as §1

MKL-2 = assay: as above; details: MCC and control cell lines, CellTiter-Glo viability, 72 h; series mostly up to 46 µM
Procedure, shortened: as §1

NIH3T3 [2] = assay: as above; details: MCC and control cell lines, CellTiter-Glo viability, 72 h; at 44.8 µM (top of the series) unless noted
Procedure, shortened: as §1

UISO = assay: as above; details: MCC and control cell lines, CellTiter-Glo viability, 72 h; series mostly up to 46 µM
Procedure, shortened: as §1

WaGa = assay: as above; details: MCC and control cell lines, CellTiter-Glo viability, 72 h; series mostly up to 46 µM
Procedure, shortened: as §1

HEK293T = assay: as above; details: MCC and control cell lines, CellTiter-Glo viability, 72 h; at 44.8 µM (top of the series) unless noted
Procedure, shortened: as §1
Further: nearly all actives have a fitted effect of over 60% in size.
On the % scale 0 is the no-effect control and ±100 the full control effect.

CN1[C@@H]2CC[C@H]1CC(OC(=O)C(O)c1ccccc1)C2 (some centres undefined)
inactive: outcome (NIH3T3 [1]) | outcome (HACAT) | Potency (MCC-13) | Potency (MCC-26) | Potency (MKL-1) | Potency (MKL-2) | outcome (NIH3T3 [2]) | Potency (UISO) | Potency (WaGa)

CCN(CC)CCOC(=O)C1(C2CCCCC2)CCCCC1
inactive: max response (NIH3T3 [1]) 1.01% | outcome (HACAT) | Potency (MCC-13) | Potency (MCC-26) | Potency (MKL-1) | Potency (MKL-2) | Potency (UISO) | Potency (WaGa)

CCCc1c(OCCCCc2nn[nH]n2)ccc(C(C)=O)c1O
inactive: max response (NIH3T3 [1]) 2.45% | outcome (HACAT) | outcome (HEK293T) | Potency (MCC-13) | Potency (MCC-26) | Potency (MKL-1) | Potency (MKL-2) | Potency (UISO) | Potency (WaGa)

CCCCCCCCCCCCCCCCCCOCC(O)CO (centres undefined)
inactive: max response (NIH3T3 [1]) 4.13% | outcome (HACAT) | outcome (HEK293T) | Potency (MCC-13) | Potency (MCC-26) | Potency (MKL-1) | Potency (MKL-2) | Potency (UISO) | Potency (WaGa)

Cc1cc(O)cc2c1O[C@](C)(CCC[C@H](C)CCC[C@H](C)CCCC(C)C)CC2
inactive: outcome (NIH3T3 [1]) | outcome (HACAT) | Potency (MCC-13) | Potency (MCC-26) | Potency (MKL-1) | Potency (MKL-2) | outcome (NIH3T3 [2]) | Potency (UISO) | Potency (WaGa)

CCCCOc1cc(C(=O)OCCN(CC)CC)ccc1N
inactive: outcome (NIH3T3 [1]) | outcome (HACAT) | Potency (MCC-13) | Potency (MCC-26) | Potency (MKL-1) | Potency (MKL-2) | outcome (NIH3T3 [2]) | Potency (UISO) | Potency (WaGa)

O=C(O)c1ccccc1O
inactive: outcome (NIH3T3 [1]) | outcome (HEK293T) | Potency (MCC-13) | Potency (MCC-26) | Potency (MKL-1) | Potency (MKL-2) | outcome (NIH3T3 [2]) | Potency (UISO) | Potency (WaGa)

O=C(O)Cc1sc(-c2ccccc2)nc1-c1ccc(Cl)cc1
inactive: max response (NIH3T3 [1]) -0.692% | outcome (HACAT) | outcome (HEK293T) | Potency (MCC-13) | Potency (MCC-26) | Potency (MKL-1) | Potency (MKL-2) | Potency (UISO) | Potency (WaGa)

OCC(CO)N[C@H]1C[C@](O)(CO)[C@@H](O)[C@H](O)[C@H]1O
inactive: max response (NIH3T3 [1]) 3.34% | outcome (HACAT) | outcome (HEK293T) | Potency (MCC-13) | Potency (MCC-26) | Potency (MKL-1) | Potency (MKL-2) | Potency (UISO) | Potency (WaGa)

NC1CCN(c2cccc(Cl)n2)CC1
inactive: outcome (NIH3T3 [1]) | outcome (HACAT) | Potency (MCC-13) | Potency (MCC-26) | Potency (MKL-1) | Potency (MKL-2) | outcome (NIH3T3 [2]) | Potency (UISO) | Potency (WaGa)

O=S(=O)(O)c1cc(I)c(O)c2ncccc12
inactive: max response (NIH3T3 [1]) -0.492% | outcome (HACAT) | outcome (HEK293T) | Potency (MCC-13) | Potency (MCC-26) | Potency (MKL-1) | Potency (MKL-2) | Potency (UISO) | Potency (WaGa)

CC(C)(C)C(=O)NCCCC(=O)O
inactive: outcome (NIH3T3 [1]) | outcome (HEK293T) | Potency (MCC-13) | Potency (MCC-26) | Potency (MKL-1) | Potency (MKL-2) | outcome (NIH3T3 [2]) | Potency (UISO) | Potency (WaGa)

C[C@H](NC(CCc1ccccc1)C(=O)O)C(=O)N1CCC[C@H]1C(=O)O (some centres undefined)
inactive: max response (NIH3T3 [1]) 1.23% | outcome (HACAT) | Potency (MCC-13) | Potency (MCC-26) | Potency (MKL-1) | Potency (MKL-2) | Potency (UISO) | Potency (WaGa)

CN1CCCCC1CCN1c2ccccc2Sc2ccc(S(C)=O)cc21 (centres undefined)
inactive: max response (NIH3T3 [1]) -18.7% | outcome (HACAT) | Potency (MCC-13) | Potency (MCC-26) | Potency (MKL-1) | Potency (MKL-2) | Potency (UISO)

NC(=O)N/N=C/c1ccc([N+](=O)[O-])o1
inactive: max response (NIH3T3 [1]) 3.44% | outcome (HACAT) | Potency (MCC-13) | Potency (MCC-26) | Potency (UISO)
active: Potency (MKL-1) 24.3 µM | Potency (MKL-2) 15.4 µM | Potency (WaGa) 38.6 µM

CC(=O)Nc1ccc(/C=N/NC(N)=S)cc1
inactive: max response (NIH3T3 [1]) -3.1% | outcome (HACAT) | Potency (MCC-13) | Potency (MCC-26) | Potency (MKL-1) | Potency (MKL-2) | Potency (UISO) | Potency (WaGa)

O=c1cc[nH]c(=S)[nH]1
inactive: max response (NIH3T3 [1]) -2.25% | outcome (HACAT) | outcome (HEK293T) | Potency (MCC-13) | Potency (MCC-26) | Potency (MKL-1) | Potency (MKL-2) | Potency (UISO) | Potency (WaGa)

O=C1Nc2ccc(Cl)cc2[C@@](C#CC2CC2)(C(F)(F)F)O1
inactive: max response (NIH3T3 [1]) 3.57% | outcome (HACAT) | Potency (MCC-26)

NC(=O)NC(=O)Cc1ccccc1
inactive: max response (NIH3T3 [1]) 3.84% | outcome (HACAT) | outcome (HEK293T) | Potency (MCC-13) | Potency (MCC-26) | Potency (MKL-1) | Potency (MKL-2) | Potency (UISO) | Potency (WaGa)

N[C@@H](CSSC[C@H](N)C(=O)O)C(=O)O
inactive: max response (NIH3T3 [1]) 0.783% | outcome (HACAT) inactive [at 0.588 µM] | outcome (HEK293T) inactive [at 0.588 µM] | activity change, negative = cytotoxicity (MCC-13) 4.94% [at 0.597 µM] | activity change, negative = cytotoxicity (MCC-26) 1% [at 0.597 µM] | activity change, negative = cytotoxicity (MKL-1) 8.58% [at 0.597 µM] | activity change, negative = cytotoxicity (MKL-2) 18.8% [at 0.597 µM] | activity change, negative = cytotoxicity (UISO) 9.88% [at 0.597 µM] | activity change, negative = cytotoxicity (WaGa) 9.72% [at 0.597 µM]

Cc1cccc(Nc2cc(Cl)nc(SCC(=O)O)n2)c1C
inactive: max response (NIH3T3 [1]) -16.8% and 0.675% | outcome (HACAT) | Potency (MCC-13) | Potency (MCC-26) | Potency (MKL-1) | Potency (MKL-2) | Potency (UISO) | Potency (WaGa)

NCCNCCNCCNCCN
inactive: max response (NIH3T3 [1]) -0.231% | outcome (HACAT) inactive [at 9.27 µM] | outcome (HEK293T) inactive [at 9.27 µM] | activity change, negative = cytotoxicity (MCC-13) 6.32% [at 9.22 µM] | activity change, negative = cytotoxicity (MCC-26) -6.59% [at 9.22 µM] | activity change, negative = cytotoxicity (MKL-1) -8% [at 9.22 µM] | activity change, negative = cytotoxicity (MKL-2) -0.706% [at 9.22 µM] | activity change, negative = cytotoxicity (UISO) 44% [at 9.22 µM] | activity change, negative = cytotoxicity (WaGa) -2.21% [at 9.22 µM]

O=C1O[C@H](CO)[C@@H](O)[C@H](O)[C@H]1O
inactive: max response (NIH3T3 [1]) -2.57% | outcome (HACAT) | outcome (HEK293T) | Potency (MCC-13) | Potency (MCC-26) | Potency (MKL-1) | Potency (MKL-2) | Potency (UISO) | Potency (WaGa)

CC(=O)NC(Cc1ccccc1)C(=O)O (centres undefined)
inactive: max response (NIH3T3 [1]) 0.258% and -10.1% | outcome (HACAT) inactive [at 92 µM] | Potency (MCC-13) | Potency (MCC-26) | Potency (MKL-1) | Potency (MKL-2) | Potency (UISO) | Potency (WaGa)

COc1cc(C(=O)N2CCOCC2)cc(OC)c1OC
inactive: outcome (NIH3T3 [1]) | outcome (HACAT) | Potency (MCC-13) | Potency (MCC-26) | Potency (MKL-1) | Potency (MKL-2) | outcome (NIH3T3 [2]) | Potency (UISO) | Potency (WaGa)

CC(C(O)c1ccc(O)cc1)N1CCC(Cc2ccccc2)CC1 (centres undefined)
inactive: max response (NIH3T3 [1]) -2.06% and 3.27% | outcome (HACAT) inactive [at 17.4 µM] | Potency (MCC-13) | Potency (MCC-26) | Potency (MKL-1) | Potency (MKL-2) | Potency (UISO) | Potency (WaGa)

NC(N)=NCCC[C@H](N)C(=O)O
inactive: outcome (NIH3T3 [1]) | outcome (HACAT) inactive [at 4.96 µM] | activity change, negative = cytotoxicity (MCC-13) 10.7% [at 4.84 µM] | activity change, negative = cytotoxicity (MCC-26) 1.83% [at 4.84 µM] | activity change, negative = cytotoxicity (MKL-1) 12.8% [at 4.84 µM] | activity change, negative = cytotoxicity (MKL-2) 13.9% [at 4.84 µM] | outcome (NIH3T3 [2]) inactive [at 4.96 µM] | activity change, negative = cytotoxicity (UISO) 9.23% [at 4.84 µM] | activity change, negative = cytotoxicity (WaGa) 4.2% [at 4.84 µM]

O=c1cc(CO)occ1O
inactive: max response (NIH3T3 [1]) -2.71% | outcome (HEK293T) | Potency (MCC-13) | Potency (MCC-26) | Potency (MKL-1) | Potency (MKL-2) | Potency (UISO) | Potency (WaGa)

CCCCC/C(C=O)=C\c1ccccc1
inactive: outcome (NIH3T3 [1]) | outcome (HEK293T) | Potency (MCC-13) | Potency (MCC-26) | Potency (MKL-1) | Potency (MKL-2) | outcome (NIH3T3 [2]) | Potency (UISO) | Potency (WaGa)

NCC(=O)CCC(=O)O
inactive: outcome (NIH3T3 [1]) | outcome (HEK293T) | Potency (MCC-13) | Potency (MCC-26) | Potency (MKL-1) | Potency (MKL-2) | outcome (NIH3T3 [2]) | Potency (UISO) | Potency (WaGa)

CC1(C)Oc2ccc(C#N)cc2[C@@H](N2CCCC2=O)[C@@H]1O
inactive: max response (NIH3T3 [1]) -6.15% | Potency (MCC-13) | Potency (MCC-26) | Potency (MKL-1) | Potency (MKL-2) | Potency (UISO) | Potency (WaGa)

CN(C)CC[C@@H](c1ccc(Cl)cc1)c1ccccn1
inactive: outcome (NIH3T3 [1]) | Potency (MCC-13) | Potency (MCC-26) | Potency (MKL-1) | Potency (MKL-2) | outcome (NIH3T3 [2]) | Potency (UISO) | Potency (WaGa)
